Assay [1] has as its target Muscarinic acetylcholine receptor M1 (Homo sapiens) (UniProt P11229). Description: NVS_GPCR_hM1: NovaScreen (NVS) G Protein-Coupled Receptor Assay for human Muscarinic, M1 Receptor (AID 2283270). The procedure, abridged:
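Actives from a duplicate 25 uM single-point screen were retested in concentration series. Binding measured as displacement of a radioligand from CHO-derived receptor preparation, 1 h incubation, filtration and scintillation counting, analysed as signal loss against DMSO.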

In assay [2] the target is Muscarinic acetylcholine receptor M3 (Homo sapiens) (UniProt P20309). Description: NVS_GPCR_hM3: NovaScreen (NVS) G Protein-Coupled Receptor Assay for human Muscarinic, M3 Receptor (AID 2283272). The procedure, abridged:
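Radioligand displacement binding on human M3 receptor in CHO-derived membranes, 1 h incubation, filter-based scintillation counting. Primary screen in duplicate at 25 uM; actives followed up in concentration series; loss of signal versus DMSO.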

Assay [3] deals with rabbit Platelet Activating Factor Receptor (PAF), gene 100354046. Put plainly: NVS_GPCR_rabPAF: NovaScreen (NVS) G Protein-Coupled Receptor Assay for rabbit Platelet Activating Factor Receptor (PAF) (AID 2283287). A digest of the protocol:
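Rabbit platelet membrane preparation; radioligand displacement read by filter-based scintillation counting 1 h after dosing, loss of signal versus DMSO. Primary screen in duplicate at 25 uM, actives followed up in concentration series.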

The target in assay [4] is human Leukotriene B4 Receptor 1 (LTB4-BLT1), LTB4R (gene 1241) (UniProt Q15722). Put plainly: NVS_GPCR_hLTB4_BLT1: NovaScreen (NVS) G Protein-Coupled Receptor Assay for human Leukotriene B4 Receptor 1 (LTB4-BLT1) (AID 2283271). A digest of the protocol:
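Cell-free human neutrophil receptor preparation, 1 h exposure, radioligand binding read by filter scintillation counting. Single 25 uM duplicate screen, then concentration series topping at 50 uM; binding loss scored against DMSO baseline.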

The target of assay [5] is Muscarinic acetylcholine receptor M2 (Homo sapiens) (UniProt P08172). Description: NVS_GPCR_hM2: NovaScreen (NVS) G Protein-Coupled Receptor Assay for human Muscarinic, M2 Receptor (AID 2283273). The procedure, abridged: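 CHO-expressed human M2 receptor preparation, competitive displacement of a radioligand read by filter-based scintillation counting after 1 h. Single 25 uM duplicate screen, then concentration-response follow-up of actives; DMSO baseline.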

The target of assay [6] is human Muscarinic, M4 Receptor, CHRM4 (gene 1132) (UniProt P08173). Description: NVS_GPCR_hM4: NovaScreen (NVS) G Protein-Coupled Receptor Assay for human Muscarinic, M4 Receptor (AID 2283274). A digest of the protocol: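 Filter-based scintillation counting of radioligand bound to CHO-expressed human M4 preparations after 1 h; loss of signal fitted versus DMSO. Initial duplicate testing at 25 uM, concentration-response follow-up for actives.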

In assay [7] the target is Neuropeptide Y receptor type 2 (Homo sapiens) (UniProt P49146). Put plainly: NVS_GPCR_hNPY2: NovaScreen (NVS) G Protein-Coupled Receptor Assay for human Neuropeptide Receptor Y2 (NPY2) (AID 2283277). The procedure, abridged:
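Chemicals were first tested in duplicate at 25 uM, then actives in singleton concentration series to 50 uM. Tracer binding to SK-N-MC-derived protein measured cell-free after 1 h via filter scintillation; signal loss relative to DMSO.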

Assay [8] concerns the target rat Serotonin, 5-Hydroxytryptamine Receptor 1 (5HT1), Non-Selective Binding, Htr1a (gene 24473) (UniProt P19327). Put plainly: NVS_GPCR_r5HT1_NonSelective: NovaScreen (NVS) G Protein-Coupled Receptor Assay for rat Serotonin, 5-Hydroxytryptamine Receptor 1 (5HT1), Non-Selective Binding (AID 2283286). The procedure, abridged:
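Binding of a radioligand to rat cortex membranes is read by filtration and scintillation counting after 1 h. Compounds were screened at 25 uM in duplicate. Actives were then titrated to a top of 50 uM. DMSO is the baseline.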

Assay [9] deals with human Endothelin Receptor Type B (ETB), EDNRB (gene 1910) (UniProt P24530). Put plainly: NVS_GPCR_hETB: NovaScreen (NVS) G Protein-Coupled Receptor Assay for human Endothelin Receptor Type B (ETB) (AID 2283267). The procedure, abridged:
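Filter-based scintillation readout of radioligand displacement, 4 h, using membranes from human astrocytoma cells. Actives from a 25 uM duplicate screen were retested in concentration-response (top 50 uM) relative to DMSO baseline.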

Assay [10] deals with D(1A) dopamine receptor (Homo sapiens) (UniProt P21728). Description: NVS_GPCR_hDRD1: NovaScreen (NVS) G Protein-Coupled Receptor Assay for human Dopamine Receptor D1 (DRD1) (AID 2283269). The procedure, abridged: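 Radioligand displacement binding on membranes/protein extracted from HEK293 expressing human D1, cell-free; read 1 h after dosing by filter-based scintillation counting. Primary screen in duplicate at 25 uM, actives followed up in concentration series; signal loss versus DMSO baseline.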

The target of assay [11] is human Neuropeptide Receptor Y1 (NPY1), NPY1R (gene 4886) (UniProt P25929). Description: NVS_GPCR_hNPY1: NovaScreen (NVS) G Protein-Coupled Receptor Assay for human Neuropeptide Receptor Y1 (NPY1) (AID 2283276). A digest of the protocol:
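Displacement of specific radioligand from NPY1 receptor of SK-N-MC origin, read by filtration and scintillation after 1 h. Compounds first tested at 25 uM in duplicate, then actives in concentration series; signal loss relative to DMSO.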

Assay [12] deals with human Neurokinin, NK2 Receptor, TACR2 (gene 6865) (UniProt P21452). Put plainly: NVS_GPCR_hNK2: NovaScreen (NVS) G Protein-Coupled Receptor Assay for human Neurokinin, NK2 Receptor (AID 2283278).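 Note: actives reduce bound radioligand signal relative to DMSO baseline.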 A digest of the protocol: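 Radioligand binding on membranes from CHO cells expressing receptor, filter-based scintillation read 4 h after dosing. Initial duplicate screen at 25 uM, actives in concentration series; loss of signal versus DMSO.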

The target in assay [13] is human Opioid Receptor Delta 1 (Opiate D1), OPRD1 (gene 4985) (UniProt P41143). Description: NVS_GPCR_hOpiate_D1: NovaScreen (NVS) G Protein-Coupled Receptor Assay for human Opioid Receptor Delta 1 (Opiate D1) (AID 2283280). A digest of the protocol: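 Membrane preparations from CHO cells bearing the human receptor were incubated 1 h with test chemical, and bound radioligand was counted after filtration. Actives from 25 uM duplicate screening were retested in concentration-response.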

The target in assay [14] is human Thromboxane A2 Receptor (TXA2), TBXA2R (gene 6915) (UniProt P21731). Description: NVS_GPCR_hTXA2: NovaScreen (NVS) G Protein-Coupled Receptor Assay for human Thromboxane A2 Receptor (TXA2) (AID 2283282).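 Note: actives reduce bound radioligand signal relative to DMSO baseline.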 A digest of the protocol:
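Screening ran at 25 uM in duplicate, with concentration series for confirmed actives. Each test measures radioligand binding to human platelet protein after 1 h, cell-free, using filter-based scintillation detection of signal loss relative to DMSO.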

Assay [15] has as its target human Orphanin, Opioid Related Nociceptin Receptor 1 (ORL1), OPRL1 (gene 4987) (UniProt P41146). Put plainly: NVS_GPCR_hORL1: NovaScreen (NVS) G Protein-Coupled Receptor Assay for human Orphanin, Opioid Related Nociceptin Receptor 1 (ORL1) (AID 2283283). A digest of the protocol: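 Cell-free binding using HEK293-derived receptor protein: radioligand displacement measured by filter scintillation 1 hour after dosing. Primary testing at 25 uM in duplicate, followed by singleton concentration series up to 50 uM; DMSO served as negative control.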

Assay [16] addresses human Vasopressin 1A Receptor (V1A), AVPR1A (gene 552) (UniProt P37288). Description: NVS_GPCR_hV1A: NovaScreen (NVS) G Protein-Coupled Receptor Assay for human Vasopressin 1A Receptor (V1A) (AID 2283284). The procedure, abridged: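 Single-concentration duplicate screen at 25 uM, with concentration-response follow-up (top 50 uM) for actives. The assay measured displacement of a radioligand from human platelet-derived receptor after 1.5 h, detected by filtration and scintillation counting.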

For assay [17], the target named is mouse Cholecystokinin, CCK1 Receptor (CCKA), Cckar (gene 12425) (UniProt O08786). Description: NVS_GPCR_mCCKAPeripheral: NovaScreen (NVS) G Protein-Coupled Receptor Assay for mouse Cholecystokinin, CCK1 Receptor (CCKA) (AID 2283285). A digest of the protocol:
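Chemicals were first screened in duplicate at 25 uM, with those meeting threshold (e.g., 30% inhibition) retested in singleton concentration series to 50 uM maximum. Binding of radioligand to mouse pancreatic membranes was read after 2 h by filtration and scintillation counting.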

Assay [18] deals with 5-hydroxytryptamine receptor 2C (pig). Put plainly: NVS_GPCR_p5HT2C: NovaScreen (NVS) G Protein-Coupled Receptor Assay for pig Serotonin, 5-Hydroxytryptamine Receptor 2C (5HT2C) (AID 2283288). A digest of the protocol: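 Radioligand displacement on membranes from pig choroid plexus, detected by filter scintillation counting after 1 h. Tested first at a single 25 uM in duplicate, then in concentration-response for actives; DMSO served as baseline.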

Several values for one entry are separate records, joined by “and”; a condition that tells them apart may be missing. Equal values may be shown once. Records with an inconclusive call do not appear. Where a structure was tested more than once in an assay, its records may differ in their call. Activity calls are given as the source filed them. Rule for the calls: active = hit-call score of the fitted dose curve at least 0.9, where 1 is the maximum; inconclusive = response in the unintended direction; inactive = score below 0.9.

Usually AC50 stands for the concentration giving half of the maximal activity seen.

Muscarinic acetylcholine receptor M3 (Homo sapiens), sequence (P20309 whole entry, looked up): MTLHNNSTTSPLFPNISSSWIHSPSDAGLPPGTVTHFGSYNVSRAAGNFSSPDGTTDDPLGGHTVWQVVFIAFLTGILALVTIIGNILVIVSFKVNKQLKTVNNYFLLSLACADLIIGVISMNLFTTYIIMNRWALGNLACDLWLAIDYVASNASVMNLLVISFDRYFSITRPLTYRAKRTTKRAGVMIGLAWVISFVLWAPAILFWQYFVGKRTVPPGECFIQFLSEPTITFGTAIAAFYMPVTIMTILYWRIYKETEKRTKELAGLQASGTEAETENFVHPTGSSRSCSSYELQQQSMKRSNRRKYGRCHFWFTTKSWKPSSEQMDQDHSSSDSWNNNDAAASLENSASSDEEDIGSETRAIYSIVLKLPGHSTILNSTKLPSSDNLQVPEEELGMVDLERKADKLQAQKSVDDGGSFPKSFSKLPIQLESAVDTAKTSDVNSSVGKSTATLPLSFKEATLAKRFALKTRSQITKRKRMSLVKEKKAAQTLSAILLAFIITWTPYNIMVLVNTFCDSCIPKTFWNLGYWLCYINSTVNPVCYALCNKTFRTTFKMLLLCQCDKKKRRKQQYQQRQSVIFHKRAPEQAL
human Neurokinin, NK2 Receptor, TACR2 (gene 6865), sequence (P21452 whole entry, looked up): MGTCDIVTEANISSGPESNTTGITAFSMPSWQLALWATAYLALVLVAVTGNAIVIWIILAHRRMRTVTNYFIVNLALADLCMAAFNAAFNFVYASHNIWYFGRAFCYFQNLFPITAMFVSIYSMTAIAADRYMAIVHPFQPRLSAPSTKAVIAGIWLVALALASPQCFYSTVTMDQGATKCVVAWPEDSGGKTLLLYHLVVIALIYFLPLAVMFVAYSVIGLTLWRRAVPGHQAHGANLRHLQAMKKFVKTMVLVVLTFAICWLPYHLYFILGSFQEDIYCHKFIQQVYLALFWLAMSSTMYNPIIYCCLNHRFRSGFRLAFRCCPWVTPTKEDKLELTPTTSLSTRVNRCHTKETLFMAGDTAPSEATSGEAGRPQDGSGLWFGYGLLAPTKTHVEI
human Opioid Receptor Delta 1 (Opiate D1), OPRD1 (gene 4985), sequence (P41143 whole entry, looked up): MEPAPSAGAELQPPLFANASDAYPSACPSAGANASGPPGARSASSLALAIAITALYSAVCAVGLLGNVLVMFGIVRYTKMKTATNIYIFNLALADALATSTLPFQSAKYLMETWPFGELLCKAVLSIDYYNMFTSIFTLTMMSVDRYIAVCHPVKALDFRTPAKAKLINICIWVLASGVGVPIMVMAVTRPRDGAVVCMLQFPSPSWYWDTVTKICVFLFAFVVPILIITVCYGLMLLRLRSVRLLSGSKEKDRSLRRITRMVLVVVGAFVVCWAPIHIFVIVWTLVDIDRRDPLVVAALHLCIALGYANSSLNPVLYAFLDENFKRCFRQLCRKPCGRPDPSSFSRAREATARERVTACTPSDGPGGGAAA
D(1A) dopamine receptor (Homo sapiens), sequence (P21728 whole entry, looked up): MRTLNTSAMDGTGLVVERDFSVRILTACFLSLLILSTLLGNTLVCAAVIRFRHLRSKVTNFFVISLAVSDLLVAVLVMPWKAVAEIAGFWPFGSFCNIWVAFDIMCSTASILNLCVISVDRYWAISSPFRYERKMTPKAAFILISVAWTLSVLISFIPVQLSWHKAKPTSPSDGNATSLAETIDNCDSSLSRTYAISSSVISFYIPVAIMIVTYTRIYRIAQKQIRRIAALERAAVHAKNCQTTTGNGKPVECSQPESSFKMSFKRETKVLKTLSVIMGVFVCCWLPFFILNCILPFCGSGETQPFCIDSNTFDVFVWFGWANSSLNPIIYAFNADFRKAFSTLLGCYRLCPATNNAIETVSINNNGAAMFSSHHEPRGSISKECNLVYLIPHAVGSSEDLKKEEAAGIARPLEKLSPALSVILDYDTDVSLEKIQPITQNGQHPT
human Thromboxane A2 Receptor (TXA2), TBXA2R (gene 6915), sequence (P21731 whole entry, looked up): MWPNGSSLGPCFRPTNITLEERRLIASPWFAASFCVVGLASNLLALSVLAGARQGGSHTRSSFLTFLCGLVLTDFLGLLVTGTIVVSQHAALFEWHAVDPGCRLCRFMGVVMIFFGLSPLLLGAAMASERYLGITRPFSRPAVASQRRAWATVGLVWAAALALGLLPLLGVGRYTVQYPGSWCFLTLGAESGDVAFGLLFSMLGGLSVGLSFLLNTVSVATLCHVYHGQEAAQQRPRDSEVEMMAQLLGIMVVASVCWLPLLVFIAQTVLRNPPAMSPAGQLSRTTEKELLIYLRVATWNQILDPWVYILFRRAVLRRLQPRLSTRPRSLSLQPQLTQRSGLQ
mouse Cholecystokinin, CCK1 Receptor (CCKA), Cckar (gene 12425), sequence (O08786 whole entry, looked up): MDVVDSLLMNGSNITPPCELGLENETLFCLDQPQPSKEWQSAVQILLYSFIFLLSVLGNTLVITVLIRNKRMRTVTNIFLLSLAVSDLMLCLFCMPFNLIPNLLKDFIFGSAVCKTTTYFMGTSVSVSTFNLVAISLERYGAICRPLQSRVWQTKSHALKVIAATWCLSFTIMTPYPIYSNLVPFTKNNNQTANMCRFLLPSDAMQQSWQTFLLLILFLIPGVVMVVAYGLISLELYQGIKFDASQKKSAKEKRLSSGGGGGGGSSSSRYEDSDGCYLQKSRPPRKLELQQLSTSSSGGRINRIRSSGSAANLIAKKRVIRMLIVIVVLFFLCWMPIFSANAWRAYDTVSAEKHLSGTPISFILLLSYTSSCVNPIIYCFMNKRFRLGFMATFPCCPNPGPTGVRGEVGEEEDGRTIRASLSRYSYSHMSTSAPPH
human Muscarinic, M4 Receptor, CHRM4 (gene 1132), sequence (P08173 whole entry, looked up): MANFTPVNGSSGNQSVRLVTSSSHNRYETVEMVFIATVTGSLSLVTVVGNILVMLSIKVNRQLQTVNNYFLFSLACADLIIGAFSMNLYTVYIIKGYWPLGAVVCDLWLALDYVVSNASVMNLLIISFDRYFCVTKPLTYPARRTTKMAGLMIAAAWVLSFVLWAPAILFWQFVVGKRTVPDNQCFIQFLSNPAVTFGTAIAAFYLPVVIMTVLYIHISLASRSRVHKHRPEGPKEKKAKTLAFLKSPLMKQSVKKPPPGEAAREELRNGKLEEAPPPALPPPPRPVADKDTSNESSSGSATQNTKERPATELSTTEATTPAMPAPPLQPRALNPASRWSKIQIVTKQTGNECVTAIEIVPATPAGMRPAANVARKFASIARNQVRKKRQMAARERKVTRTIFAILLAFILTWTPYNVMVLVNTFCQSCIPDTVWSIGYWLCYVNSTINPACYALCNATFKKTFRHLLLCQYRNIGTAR
human Orphanin, Opioid Related Nociceptin Receptor 1 (ORL1), OPRL1 (gene 4987), sequence (P41146 whole entry, looked up): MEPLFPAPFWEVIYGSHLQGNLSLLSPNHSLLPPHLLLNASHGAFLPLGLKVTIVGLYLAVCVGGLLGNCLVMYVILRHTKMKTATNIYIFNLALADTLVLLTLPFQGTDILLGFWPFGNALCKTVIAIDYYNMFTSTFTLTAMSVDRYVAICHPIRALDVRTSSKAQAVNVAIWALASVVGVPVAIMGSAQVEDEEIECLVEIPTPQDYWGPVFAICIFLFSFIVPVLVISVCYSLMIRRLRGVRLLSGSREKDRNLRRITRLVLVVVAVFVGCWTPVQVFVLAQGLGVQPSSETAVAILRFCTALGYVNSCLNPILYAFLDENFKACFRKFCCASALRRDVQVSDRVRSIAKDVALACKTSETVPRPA
Muscarinic acetylcholine receptor M1 (Homo sapiens), sequence (P11229 whole entry, looked up): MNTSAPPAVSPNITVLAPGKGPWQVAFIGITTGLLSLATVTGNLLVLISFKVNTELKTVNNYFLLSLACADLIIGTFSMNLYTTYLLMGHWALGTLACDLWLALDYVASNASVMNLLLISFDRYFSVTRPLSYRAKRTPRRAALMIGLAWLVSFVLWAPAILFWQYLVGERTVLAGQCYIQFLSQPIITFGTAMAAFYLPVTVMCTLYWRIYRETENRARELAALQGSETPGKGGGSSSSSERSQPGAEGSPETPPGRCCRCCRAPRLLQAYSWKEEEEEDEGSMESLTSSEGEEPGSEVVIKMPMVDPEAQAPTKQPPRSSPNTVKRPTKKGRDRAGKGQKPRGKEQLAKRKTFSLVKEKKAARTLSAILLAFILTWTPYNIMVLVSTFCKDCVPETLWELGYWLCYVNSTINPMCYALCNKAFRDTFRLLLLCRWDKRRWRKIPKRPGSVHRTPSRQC
human Leukotriene B4 Receptor 1 (LTB4-BLT1), LTB4R (gene 1241), sequence (Q15722 whole entry, looked up): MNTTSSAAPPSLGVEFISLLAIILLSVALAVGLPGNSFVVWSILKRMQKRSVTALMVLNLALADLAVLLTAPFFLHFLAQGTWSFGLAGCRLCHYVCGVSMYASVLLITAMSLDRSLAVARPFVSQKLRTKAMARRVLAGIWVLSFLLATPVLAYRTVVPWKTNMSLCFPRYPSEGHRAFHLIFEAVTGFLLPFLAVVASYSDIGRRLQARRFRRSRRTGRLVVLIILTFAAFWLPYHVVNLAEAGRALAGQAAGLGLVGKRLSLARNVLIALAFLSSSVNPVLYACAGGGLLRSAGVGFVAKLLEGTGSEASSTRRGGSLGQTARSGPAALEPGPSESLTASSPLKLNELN
Muscarinic acetylcholine receptor M2 (Homo sapiens), sequence (P08172 whole entry, looked up): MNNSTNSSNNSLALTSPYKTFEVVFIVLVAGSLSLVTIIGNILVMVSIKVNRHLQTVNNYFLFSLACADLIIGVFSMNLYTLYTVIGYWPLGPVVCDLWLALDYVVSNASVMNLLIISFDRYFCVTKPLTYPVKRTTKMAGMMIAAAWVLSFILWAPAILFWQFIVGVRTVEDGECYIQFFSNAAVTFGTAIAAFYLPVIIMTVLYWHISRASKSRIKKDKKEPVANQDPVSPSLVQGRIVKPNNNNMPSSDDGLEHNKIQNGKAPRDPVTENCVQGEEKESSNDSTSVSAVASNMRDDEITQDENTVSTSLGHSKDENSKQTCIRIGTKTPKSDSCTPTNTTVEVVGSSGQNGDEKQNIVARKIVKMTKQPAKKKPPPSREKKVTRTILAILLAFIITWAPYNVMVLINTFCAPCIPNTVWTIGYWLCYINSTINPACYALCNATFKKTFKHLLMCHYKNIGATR

For the compound `[2H]C1([2H])[n+]2ccccc2-c2cccc[n+]2C1([2H])[2H]`, the AC50 in [1] is 12.9 µM (active); in assay [2], 4.96 µM (active). The compound was called inactive in assay [3].

As for `COP(=S)(OC)Oc1ccc([N+](=O)[O-])cc1`, the compound was called inactive in [4], in assay [5] and in assay [8]. In addition, the values for the AC50 in [6] and in assay [7] were 12.1 µM (active) and 0.043 µM (active), respectively.

On to `Oc1ccc(Cl)cc1Cc1ccccc1`, for which the compound was classed as inactive in assay [9], in assay [2], in assay [5], in [6], in assay [11] and in assay [14]. The outcome in assay [16] was inactive. Also, the AC50 was 33 µM (active) [middle of 6 runs] in assay [10]; 39.4 µM (active) in assay [2]; 31.8 µM (active) and 25.2 µM (active) in assay [6]; 29.2 µM (active) [middle of 6 runs] in [12]; 25.2 µM (active) and 13.3 µM (active) in assay [13]; 7.86 µM (active) and 5.43 µM (active) in [14]. In addition, the AC50 in assay [15] is 25.2 µM (active) and 47 µM (active); in [17], 25.2 µM (active) [middle of 5 runs]; in [18], 12.6 µM (active) [middle of 4 runs].

With `CCCN(CCOc1c(Cl)cc(Cl)cc1Cl)C(=O)n1ccnc1`, the compound was called inactive in assay [4], in assay [12] and in [13]. For the same compound, the half-maximal activity concentration (AC50) in assay [17] is 10.5 µM (active).

Regarding `CC(C)N(C(=O)COc1nnc(C(F)(F)F)s1)c1ccc(F)cc1`, in [1], the result was inactive.

With `COP(=O)(OC)OC=C(Cl)Cl`, the compound was classed as inactive in [3].

With `Oc1cc(Cl)ccc1Oc1ccc(Cl)cc1Cl`, the concentration at half-maximal activity (AC50) was 25 µM (active) in [10]; 25.5 µM (active) in [12]; 10.7 µM (active) and 25.5 µM (active) and 9.39 µM (active) in assay [13]; 25.5 µM (active) and 38.4 µM (active) in assay [17]. The result in assay [10], in [6], in assay [13] and in assay [17] was inactive.
